Assay results reported in article PMC12136788.
Substitutions are numbered along the chain they refer to. Whole data set: some 24,000 sequences, median “enrichment r” near 0.99, cut for the highest 2% near 3.7. The entries come from a sample that favours the highest values as a whole.

T1: UNK ZnF1-3 (human, UniProt Q9C0B0 31-174)
T1 sequence: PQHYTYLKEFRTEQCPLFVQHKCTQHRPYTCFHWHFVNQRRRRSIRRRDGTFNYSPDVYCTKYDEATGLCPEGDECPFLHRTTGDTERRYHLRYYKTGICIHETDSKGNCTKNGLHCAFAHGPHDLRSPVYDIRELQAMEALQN

B1: chr17:34945718:34945719:+_ENSG00000005955_ENST00000304718|hu_hu|FALSE|FALSE (ssRNA)
RNA: GGGAGUUCUACAGUCCGACGAUCAUUUAACCGGCAGUAUUUAUUAAAUUUCUCCUUCAGAUGCUGUCGGUAUUGUUCUCUAUUGCUGUAGAAAGACUGGUUAUUAGCCAUAAAUGACUGUAUUUCAUCUUGUGAGAUAAAGAUCAACAGAGGAUUGAGCAUCA
B2: 90247206_90247326_4093_3pUTR_ENSMUSG00000012422_ENSMUST00000161568|mouse|control|control (ssRNA)
RNA: GGGAGUUCUACAGUCCGACGAUCUUCUCAGAAGUUAGUCAGGACCCCCUGUAACAAGGGCGAUUGCUAGCACCGUUUGAGAACAUUUAUUAUUACUAGAAGGUAACAAAGGAAGAGAAGAGCAGCCCUAAGAAUUUUCCAUUCCAACAGAGGAUUGAGCAUCA
B3: chr16:14738297:14738298:+_ENSG00000103429_ENST00000261658|hu_mus|FALSE|FALSE (ssRNA)
RNA: GGGAGUUCUACAGUCCGACGAUCGUUCAAGGUGGUGGGGUUAACCAGGGUGUCGUAGCAGCAGUGGCAGGAGAACUCGCUCACAGAAAUCUGAGGGCCGCUGCUUCUGACAGGAUGCUCUUCCUCCUGCUCUCUCAUGCUCAGCAACAGAGGAUUGAGCAUCA
B4: chr6:41757443:41757444:+_ENSG00000214736_ENST00000398881|hu_mus|hu_hu_hu_mus_False|48_98 (ssRNA)
RNA: GGGAGUUCUACAGUCCGACGAUCGAACCGUGCAGAGACCAGAGAAUAGCCGACACUGGGGGAUGGGGGGGCAGUGGGGGGGGGUUCAGGGAAGGGGAGGGAGUCAACUUCAGCUGCCACUCAGGUAGGAUCUUGUGGUCACAGCAACAGAGGAUUGAGCAUCA
B5: chr6:41757443:41757444:+_ENSG00000214736_ENST00000398881|hu_mus|hu_hu_hu_mus_False|98_108 (ssRNA)
RNA: B4 RNA with C28U, G31C, C32U, A33G, G34C, A35U, G90C, G95A
B6: 75758389_75758509_1054_3pUTR_ENSMUSG00000032932_ENSMUST00000046283|mouse|control|control (ssRNA)
RNA: GGGAGUUCUACAGUCCGACGAUCUCAGAAAGGCCAGGUCUAAACACUCUAUUCACAUGGUGACCAUCUCCUGGGGUGAGCUGGUCUUUUGGCAGUUCAGAGUCACCAUUCUGAGGUUCCUUGCUGUCCUUCCCCUCCACAGUGCAACAGAGGAUUGAGCAUCA
B7: chr6:41757443:41757444:+_ENSG00000214736_ENST00000398881|hu_mus|hu_hu_hu_mus_False|98_98 (ssRNA)
RNA: B4 RNA with G90C, G95A
B8: chr6:41757443:41757444:+_ENSG00000214736_ENST00000398881|hu_mus|hu_hu_hu_mus_False|78_98 (ssRNA)
RNA: B4 RNA with G58U, G61A, A62C, G64C, G65A, G66A, G90C, G95A
B9: chrX:98862621:98862622:+_ENSMUSG00000034160_ENSMUST00000044475|mus_hu|mus_mus_mus_hu_False|18_68 (ssRNA)
RNA: GGGAGUUCUACAGUCCGACGAUCCUGCAUCUCCUUUAGAGUGUUUCCCAUAUUAGAGUAGGCAUCAGCAAAUGUAGGACUGAUUCGAAUAGCCUCCUUAUAAUGCAUCAGAGCUUCCUGCAGCUUGCCCUGCUGCUGCAGUACCAACAGAGGAUUGAGCAUCA
B10: chr4:43703020:43703021:+_ENSMUSG00000078716_ENSMUST00000107866|mus_mus|FALSE|FALSE (ssRNA)
RNA: GGGAGUUCUACAGUCCGACGAUCCACACUGCCAGCAAUGAGCAUGUGCCAAAUGCUGUGAAUGUAGAAGUAGUUGUCCCGAGUCUCCACGAAAGCAUACAGUAGAACGGCACUGCCAGCAAUCAGGCUGCCGGGACACAGGUACAACAGAGGAUUGAGCAUCA
B11: chr2:130910683:130910684:-_ENSG00000136699_ENST00000351288|hu_hu|motif|central (ssRNA)
RNA: GGGAGUUCUACAGUCCGACGAUCGGAACACAGAGCCGCCAUCUGUCCUGCAAAUCUGUGGUUGAUGGCAGACGACAGCCGGAAGAGUGUGCGGACCAAGCUGGCGAUCUCAUAGCUCCGGAUGGGCUGCAGCUCCGGGUCCCCCAACAGAGGAUUGAGCAUCA
B12: chr17:56552419:56552420:-_ENSMUSG00000013236_ENSMUST00000086828|mus_mus|mus_mus_mus_hu_False|18_98 (ssRNA)
RNA: GGGAGUUCUACAGUCCGACGAUCAAAAAAUACACUAUAAAAAAAAAAUGAAAUGUCACGGGAUACAGUUACACUGAGAGUUUUAAAAGAAAGCUGGAUUCUGGUCCCAGCCCAGUGGCAGGCAGGGGCAGAGCGGGGAGGAGCCAACAGAGGAUUGAGCAUCA
B13: chr17:56552419:56552420:-_ENSMUSG00000013236_ENSMUST00000086828|mus_mus|mus_mus_mus_hu_False|18_18 (ssRNA)
RNA: B12 RNA with A38U, A39U
B14: chr17:56552419:56552420:-_ENSMUSG00000013236_ENSMUST00000086828|mus_mus|mus_mus_mus_hu_False|1_18 (ssRNA)
RNA: B12 RNA with A38U, A39U, A138C, G139A, C143G
B15: chr5:145543945:145543946:-_ENSG00000133706_ENST00000545646|hu_hu|hu_hu_hu_mus_True|38_98 (ssRNA)
RNA: GGGAGUUCUACAGUCCGACGAUCCUGAACGGCCAGUGGCGGGAAAUAAUCAAGCCAGUGCUCUGCUUCAGAAAACUUCACUAUGUCGUCAUCAGAGAGGCCAAGGGAUUUCAUAAUGUCCCACUGGUACUUAGAAGAUCCUGCCAACAGAGGAUUGAGCAUCA
B16: chr17:56552419:56552420:-_ENSMUSG00000013236_ENSMUST00000086828|mus_mus|mus_mus_mus_hu_False|18_48 (ssRNA)
RNA: B12 RNA with A38U, A39U, G88A, G92A, C93U, U94A, G95A
B17: chr17:56552419:56552420:-_ENSMUSG00000013236_ENSMUST00000086828|mus_mus|mus_mus_mus_hu_False|8_18 (ssRNA)
RNA: B12 RNA with A38U, A39U, C128A, A129G, G130U, A131G, G132C, C133G, G135A, G136A
B18: chr17:56552419:56552420:-_ENSMUSG00000013236_ENSMUST00000086828|mus_mus|mus_mus_mus_hu_False|18_58 (ssRNA)
RNA: B12 RNA with A38U, A39U, G77C, G79C, U81A
B19: 57396971_57397091_122_5pUTR_ENSMUSG00000021938_ENSMUST00000022507|mouse|control|control (ssRNA)
RNA: GGGAGUUCUACAGUCCGACGAUCGCUUCAGGUUUCCUCUUAACAUCAUCUUAGCAAGUUCGCUUGGGAUGCUGGAUGAGGCCUAGACGUCAAGGUACACACGUCUCCACAUGUAUCUAUGGAAACGAAGCAAGGAAAGCCAGGCAACAGAGGAUUGAGCAUCA
B20: 79664557_79664677_4134_CDS_ENSG00000146247_ENST00000275034|human|control|control (ssRNA)
RNA: GGGAGUUCUACAGUCCGACGAUCACGGAAAGGCUCUGAAUCUUCACAUUGAAAUAUGAGAUUUAACAAUUCUUCACACUGUUUCUUCCAUGCUUGAAUAUCGUAAGACUGGGCUCUAUUACGUAAUCUUCUUCUAGGCUGAUGCAACAGAGGAUUGAGCAUCA
B21: chr2:113333244:113333245:+_ENSG00000125630_ENST00000417433|hu_hu|FALSE|FALSE (ssRNA)
RNA: GGGAGUUCUACAGUCCGACGAUCAACAUCAAGUUAAACAACAUCCAGUUUCACUUUGAUGUUCAUAGCUGCCAGUUCAGCUACAAAAUACCGAAAAACAUAAGGCACAGAAACAGUAUCGAUAGUGUCACUGCGACUACACAGCAACAGAGGAUUGAGCAUCA
B22: chr5:128440902:128440903:+_ENSG00000066583_ENST00000173527|hu_mus|hu_hu_hu_mus_True|88_98 (ssRNA)
RNA: GGGAGUUCUACAGUCCGACGAUCUUGAACGGUGCUGCCAAGACCUUUAGGGUAUUGUUCCGUUAUGAUAACUGGAAUCCCUAAGAUCCGAGCUCCUUGCAACAGUCUCUGUCCCACACUAAUGAUGUCCCCAAAGUAUUUGAUCAACAGAGGAUUGAGCAUCA

The binders below were run against T1, UNK ZnF1-3 (assay: nsRBNS (natural sequence RNA bind-n-seq); RBNS binding buffer (assumed for nsRBNS): 25 mM Tris pH 7.5, 150 mM KCl, 3 mM MgCl2, 0.01% Triton X-100, 500 ug/ml BSA, 20 U/ml SUPERase-In, 4 C; UNK is unkempt and MSI1 is Musashi-1; names of the RNAs are library labels; protein concentration not given here; high values mean tight binding).
With B1 the binding signal was 0.361 enrichment R.
With B2 the binding signal was 0.591 enrichment R.
For B3, the binding signal was 0.931 enrichment R.
In the case of B4, the binding signal is reported as 5.8 enrichment R.
B5 gave a binding signal of 4.46 enrichment R.
Binder B6 has a binding signal of 0.633 enrichment R.
B7 gave a binding signal of 3.31 enrichment R.
Binder B8 has a binding signal of 1.9 enrichment R.
B9 gave a binding signal of 1.07 enrichment R.
B10 gave a binding signal of 0.899 enrichment R.
With B11 the binding signal was 0.907 enrichment R.
B12 showed a binding signal of 6.3 enrichment R.
B13 was tested, and the binding signal was 3.38 enrichment R.
B14 showed a binding signal of 3.35 enrichment R.
With B15 the binding signal was 1.21 enrichment R.
With B16 the binding signal was 7.31 enrichment R.
Work on B17 yielded a binding signal of 3.69 enrichment R.
For B18, the binding signal was 5.2 enrichment R.
Work on B19 yielded a binding signal of 0.72 enrichment R.
B20 showed a binding signal of 1.11 enrichment R.
B21 was tested, and the binding signal was 0.877 enrichment R.
In the case of B22, the binding signal is reported as 0.627 enrichment R.
